Compounds with a hit are over-represented: about 21% of the library has one in this group of screens.
VP16 counter: VP16 counterscreen qHTS for inhibitors of ROR gamma transcriptional activity; Drosophila S2 Gal4-VP16 UAS-luciferase, luminescence, 20 h; Potency, µM (top dose mostly 53.6 µM), inactives show at the highest dose activity, negative = inhibition, usual class: inhibitors; actives 3.5% (n = 310,000); AID 2546, 2010;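 also: Gal4-VP16 expression switched on by copper sulfate through the metallothionein promoter; potency is read from the fitted curve at half-maximal effect; nearly all actives have a fitted effect of over 50% in size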
IL1B secr inh: qHTS for Inhibitors of Inflammasome Signaling: IL-1-beta AlphaLISA Primary Screen | THP-1 LPS/ATP IL-1B secretion, AlphaLISA, 16 h; active compounds read low | activity change, % at 57.5 µM | actives 4.7% (n = 360,000) | AID 743279, 2014; in the data active = activity change below about -50%; inconclusive = mostly about -30% to -49%
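THP-1 cells pretreated 1 hr with compounds (up to 57.5 uM final), then stimulated with LPS (250 ng/mL final) plus ATP (1.25 mM final); secreted IL-1B measured by AlphaLISA after 16 hr, decreased signal indicating inhibition.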
RORgamma inh: qHTS for inhibitors of ROR gamma transcriptional activity; Nuclear receptor ROR-gamma (Mus musculus), P51450; Drosophila S2 Gal4-RORgamma UAS-luciferase reporter, 20 h; Potency, µM (doses to about 53.6 µM), without a hit: at the highest dose activity change, negative = inhibition, actives largely listed as inhibitors; actives 5.4% (n = 310,000); AID 2551, 2010; also: potency is read from the fitted curve at half-maximal effect; nearly all actives have a fitted effect of over 60% in size
Target sequence (P51450 whole entry, looked up, the tested form may be a part): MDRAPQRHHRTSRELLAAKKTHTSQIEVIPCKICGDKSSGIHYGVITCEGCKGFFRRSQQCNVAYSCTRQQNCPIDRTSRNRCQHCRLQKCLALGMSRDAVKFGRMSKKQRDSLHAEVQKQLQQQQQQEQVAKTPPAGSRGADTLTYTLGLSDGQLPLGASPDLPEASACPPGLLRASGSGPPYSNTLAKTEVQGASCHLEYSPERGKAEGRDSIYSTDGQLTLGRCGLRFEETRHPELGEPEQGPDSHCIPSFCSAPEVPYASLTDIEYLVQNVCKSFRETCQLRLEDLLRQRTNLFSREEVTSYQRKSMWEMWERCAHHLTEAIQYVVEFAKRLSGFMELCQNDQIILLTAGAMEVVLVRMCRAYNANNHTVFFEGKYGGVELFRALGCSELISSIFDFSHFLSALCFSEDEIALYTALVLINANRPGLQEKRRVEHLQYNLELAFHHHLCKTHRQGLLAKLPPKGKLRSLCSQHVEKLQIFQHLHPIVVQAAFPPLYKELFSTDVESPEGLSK
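Using a luciferase readout, inhibitors were identified by reduced reporter activity in Drosophila cells coexpressing a copper-inducible Gal4–ROR gamma fusion and UAS-driven Photinus luciferase, incubated 20 hr after 700 uM copper sulfate.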
DT40 TDP1 no CPT: qHTS for Inhibitors of human tyrosyl-DNA phosphodiesterase 1 (TDP1): qHTS in cells in absence of CPT; Potency, µM (series often up to 46.2 µM), for inactives: top-dose activity change, negative = growth inhibition, hits mostly inhibitors; actives 15% (n = 420,000); DT40 Tdp1-/- hTDP1 cells, no CPT, ATP luminescence, 48 h; also: potency is read from the fitted curve at half-maximal effect; nearly all actives have a fitted effect of over 55% in size
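Stably hTDP1-transfected Tdp1-null chicken DT40 cells were treated with library compounds minus camptothecin and grown for at least 48 hr at 37 °C, after which cellular ATP was quantified by luminescence.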
DT40 TDP1 CPT: qHTS for Inhibitors of human tyrosyl-DNA phosphodiesterase 1 (TDP1): qHTS in cells in presence of CPT; AID 686979, 2013; actives 12% (n = 420,000); chicken DT40 Tdp1-/-;hTDP1 cells + 20 nM CPT, ATP luminescence, 48 h; Potency, µM (highest dose often 46.2 µM), without a hit: at the top dose activity change, negative = growth inhibition, most hits filed as inhibitors; also: potency is read from the fitted curve at half-maximal effect; nearly all actives have a fitted effect of over 55% in size
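Chicken DT40 Tdp1-/- cells stably complemented with human TDP1 were seeded at 400 cells/well in medium containing 20 nM camptothecin, exposed to pin-transferred compounds, and grown at 37 °C for at least 48 hr. Viability was read as ATP luminescence.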
ELG1 repair inh: qHTS screen for small molecules that inhibit ELG1-dependent DNA repair in human embryonic kidney (HEK293T) cells expressing luciferase-tagged ELG1; HEK293T ELG1-luciferase reporter, luminescence, 16 h; DNA damage induced by 5-fluorouridine; Potency, µM (series often up to 46.1 µM), for the others: top-dose activity change, negative = inhibition, hits mostly inhibitors; actives 2.3% (n = 330,000); also: potency is read from the fitted curve at half-maximal effect; nearly all actives have a fitted effect of over 55% in size
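HEK293T cells expressing luciferase-tagged ELG1 (2,000/well) received 5-Fluorouridine plus compound or DMSO for 16 hr at 37 °C. Luciferase was read by ONE-Glo luminescence after 30 min at room temperature.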
* hit, by the source's call; [ ] = another dose, or the depositor's remark. Unless noted, calls follow the shape of the dose curve; as a rule, active = well fitted curve in the direction sought with a large enough effect; inconclusive = small, poorly fitted or top-dose-only effect, or another doubt; inactive = no such curve, though single readings can be large; an effect the other way counts as inactive or inconclusive. % is scaled to controls: 0 for no effect and ±100 for the full control effect.

How did Cc1cnc(C=NNC(N)=S)c2cccc(N)c12 do in these assays?
IL1B secr inh: 62; DT40 TDP1 no CPT: 3.7µM*; DT40 TDP1 CPT: 3.3µM*

What do the screens show for `CN(CCc1ccc(Cl)c(Cl)c1)CCN1CCCC1`?
VP16 counter: 9%; RORgamma inh: -15%; DT40 TDP1 no CPT: 24µM*; DT40 TDP1 CPT: 8.2µM*

Results for C=C1C(=O)O[C@H]2C1CC[C@@](C)(O)C13C=CC(C)(C21)C1(C3)C(=O)O[C@@H]2C3C(C)=CCC3[C@](C)(O)C[C@H](OC(C)=O)C21 (stereo partly drawn) ?
VP16 counter: 20%; IL1B secr inh: -94*; RORgamma inh: 13%; DT40 TDP1 no CPT: 16µM*; DT40 TDP1 CPT: inconclusive; ELG1 repair inh: -8%

How did COc1ccccc1N(CC(=O)NCCc1ccccc1)C(=O)CCC(=O)Nc1cc(C)ccn1 do in these assays?
VP16 counter: -12%; IL1B secr inh: -5; RORgamma inh: -1%; DT40 TDP1 no CPT: -26%; DT40 TDP1 CPT: -18%; ELG1 repair inh: -4%

Results for CC12CC[C@@H]3c4ccc(OS(=O)(=O)O)cc4CC[C@H]3C1CCC2=O (stereo partly drawn) ?
VP16 counter: -9%[17 µM]; RORgamma inh: -14%[16.9 µM]

How did C/C=C1\COC(C(=O)NCc2ccncc2)(C(F)(F)F)C=C1C=C1CCCCC1 (stereo not drawn) do in these assays?
VP16 counter: inconclusive; IL1B secr inh: 95; RORgamma inh: 16µM*; DT40 TDP1 no CPT: inconclusive; DT40 TDP1 CPT: inconclusive

Results for O=C1c2ccc(O)c(O)c2C(=O)c2c(O)ccc(O)c21 ?
VP16 counter: inconclusive; RORgamma inh: inconclusive; DT40 TDP1 no CPT: inconclusive; DT40 TDP1 CPT: 10µM*

How did COc1ccc(C)cc1NC(=O)C1CCN(S(=O)(=O)Cc2ccccc2)CC1 do in these assays?
DT40 TDP1 no CPT: 3%; DT40 TDP1 CPT: 6%

Results for O=C(COC(=O)c1ccccc1NS(=O)(=O)c1cc([N+](=O)[O-])ccc1Cl)c1ccccc1 ?
VP16 counter: 0%[10 µM]; RORgamma inh: -24%; ELG1 repair inh: 7%

How did O=C(CSc1nc2c(c(=O)[nH]1)CCC2)Nc1ccccc1F do in these assays?
DT40 TDP1 no CPT: -11%; DT40 TDP1 CPT: -12%

What do the screens show for `CCn1c(SCC(=O)N2CCCc3ccccc32)nc2c(c1=O)SC(C)C2` (stereo not drawn)?
VP16 counter: 0%; IL1B secr inh: 14; RORgamma inh: 26%; DT40 TDP1 no CPT: inconclusive; DT40 TDP1 CPT: 16µM*; ELG1 repair inh: inconclusive

How did CCc1nc2ccc(C(=O)Nc3cccc(NS(C)(=O)=O)c3)cn2c1N(CC)Cc1cccc(Br)c1 do in these assays?
IL1B secr inh: -70*; DT40 TDP1 no CPT: 16µM*; DT40 TDP1 CPT: inconclusive

Results for Cc1nnc(N2CCCC(C(=O)NCc3ccc(OC(C)C)cc3)C2)c2nn(-c3ccccc3)c(C)c12 (stereo not drawn) ?
VP16 counter: -20%; IL1B secr inh: inconclusive; RORgamma inh: -5%; DT40 TDP1 no CPT: inconclusive; DT40 TDP1 CPT: inconclusive; ELG1 repair inh: inconclusive

Results for N#CC(c1ccccc1O)N1N=C(c2ccccc2)CC1c1ccccc1 (stereo not drawn) ?
VP16 counter: inconclusive; IL1B secr inh: 10; RORgamma inh: inconclusive; DT40 TDP1 no CPT: 10µM*; DT40 TDP1 CPT: 18µM*; ELG1 repair inh: inconclusive

Results for COc1ccc(NC(=O)CC2C(=O)N(c3ccccc3)C(=O)N2C2CCCCC2)cc1 (stereo not drawn) ?
DT40 TDP1 no CPT: -13%; DT40 TDP1 CPT: 2%

What do the screens show for `Cc1c(C#N)c(N=CN(C)C)c(C(=O)c2ccccc2)n1-c1ccc(Br)cc1`?
VP16 counter: 0%; IL1B secr inh: 0; RORgamma inh: -10%; DT40 TDP1 no CPT: inconclusive; DT40 TDP1 CPT: 18µM*; ELG1 repair inh: -8%

What do the screens show for `CCOc1cc(/C=C2\N=C(SC(C)C(N)=O)N(c3ccc(OC(F)F)cc3)C2=O)ccc1O` (stereo not drawn)?
VP16 counter: inconclusive; IL1B secr inh: -12; RORgamma inh: 0%; DT40 TDP1 no CPT: 10µM*; DT40 TDP1 CPT: inconclusive; ELG1 repair inh: inconclusive

How did Cc1cccc(NC(=O)COc2coc(CN3CCN(c4ccccc4)CC3)cc2=O)c1 do in these assays?
IL1B secr inh: 12; DT40 TDP1 no CPT: 18µM*; DT40 TDP1 CPT: 21µM*; ELG1 repair inh: -17%

Results for CN(CC(=O)Nc1cccc(F)c1)C(=O)c1cc(-c2ccco2)nc2ccccc12 ?
IL1B secr inh: -10; DT40 TDP1 no CPT: inconclusive; DT40 TDP1 CPT: inconclusive; ELG1 repair inh: inconclusive

Results for COc1cccc(NS(=O)(=O)c2ccc3[nH]cc(C(=O)NC4CC4)c(=O)c3c2)c1 ?
VP16 counter: -2%; IL1B secr inh: -7; RORgamma inh: 5%; DT40 TDP1 no CPT: inconclusive; DT40 TDP1 CPT: -27%; ELG1 repair inh: -18%

How did NS(=O)(=O)c1ccc(NC(=O)c2nc(S(=O)(=O)Cc3ccccc3F)ncc2Cl)cc1 do in these assays?
DT40 TDP1 no CPT: 7.1µM*; DT40 TDP1 CPT: 10µM*

What do the screens show for `COc1ccc(NC(=O)c2nnn(Cc3nc(-c4cc(Br)ccc4OC)oc3C)c2C)cc1`?
DT40 TDP1 no CPT: 18µM*; DT40 TDP1 CPT: -21%

Results for Cc1cccc(OCC(=O)Nc2ccc(C(=O)OCc3cc(=O)n4nc(C5CC5)sc4n3)cc2)c1 ?
DT40 TDP1 no CPT: -19%; DT40 TDP1 CPT: -14%

What do the screens show for `CCOC(=O)CNS(=O)(=O)c1cc(-c2n[nH]c(=O)c3ccccc23)ccc1C`?
VP16 counter: 5%; RORgamma inh: -1%; DT40 TDP1 no CPT: -15%; DT40 TDP1 CPT: inconclusive; ELG1 repair inh: -12%

High-throughput results: PubChem BioAssay, National Center for Advancing Translational Sciences (NCATS)
